PubChem BioAssay (Tox21)
Results filed as inconclusive are left out. Where a call stands in place of a potency, no number is given. Where a structure was tested more than once in an assay, its records may differ in their call. Activity calls are given as the source filed them. The call rests on the fitted dose curve; in most records, active means well fitted curve in the direction sought with a large enough effect in the repeat runs; inconclusive means weak or mixed curves; inactive means no such curve, though single readings can be large; an effect the other way counts as inactive or inconclusive.

Legend:
[1] = molecular target: Cytochrome P450 1A2 (Homo sapiens) (UniProt P05177); experiment: Cytochrome P450 Family 1 Subfamily A Member 2 (CYP1A2) small molecule antagonists: luciferase reporter qHTS assay (AID 1671199); on activity change, negative = inhibition: series mostly up to about 120 µM
Outline: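 P450-Glo CYP1A2, 1536-well qHTS: enzyme/proluciferin substrate + cpd (DMSO), 10 min RT; NADPH regen, 1 h RT; detection reagent, 20 min; luminescence, RLU.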

[2] = molecular target: Voltage-gated inwardly rectifying potassium channel KCNH2 (Homo sapiens) (UniProt Q12809); experiment: Human Ether-a-go-go-Related Gene (hERG) channel small molecule antagonists: fluorescence cell-based qHTS assay (AID 1671200);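 on activity change, negative = inhibition: hERG-expressing U2OS cells given a thallium stimulus after FluxOR II dye loading; series mostly up to about 77 µM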
Outline: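 Quantitative HTS in hERG-U2OS cells: thallium entry through the channel reports activity, read as continuous 480/540 nm fluorescence over 2 min after stimulus addition.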

[3] = molecular target: Cytochrome P450 3A4 (Homo sapiens) (UniProt P08684); experiment: Cytochrome P450 Family 3 Subfamily A Member 4 (CYP3A4) small molecule antagonists: luciferase reporter qHTS assay (AID 1671201); on activity change, negative = inhibition: series mostly up to about 120 µM
Outline: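 Inhibition of CYP3A4 is measured as loss of light: the enzyme converts a proluciferin substrate to luciferin, detected luminescently. Reaction ran 1 h at room temperature with NADPH regeneration after a 10 min compound preincubation.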
Further: nearly all actives have a fitted effect of over 50% in size.
Potency means the concentration at half of the fitted maximal effect.

Cytochrome P450 1A2 (Homo sapiens), sequence (P05177 whole entry, looked up): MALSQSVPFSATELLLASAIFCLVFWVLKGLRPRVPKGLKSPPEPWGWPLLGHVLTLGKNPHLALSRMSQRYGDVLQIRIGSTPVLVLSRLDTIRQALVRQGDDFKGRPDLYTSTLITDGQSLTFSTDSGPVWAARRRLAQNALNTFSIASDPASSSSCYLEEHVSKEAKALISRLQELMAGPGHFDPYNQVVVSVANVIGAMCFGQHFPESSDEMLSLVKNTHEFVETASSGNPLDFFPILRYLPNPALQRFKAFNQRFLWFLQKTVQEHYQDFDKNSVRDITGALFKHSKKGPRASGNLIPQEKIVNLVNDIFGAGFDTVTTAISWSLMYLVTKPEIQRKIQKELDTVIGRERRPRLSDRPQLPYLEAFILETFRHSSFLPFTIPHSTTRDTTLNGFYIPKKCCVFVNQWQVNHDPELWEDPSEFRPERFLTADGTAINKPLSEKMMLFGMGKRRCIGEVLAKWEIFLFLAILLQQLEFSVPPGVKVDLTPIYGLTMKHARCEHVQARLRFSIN
Voltage-gated inwardly rectifying potassium channel KCNH2 (Homo sapiens), sequence (Q12809 whole entry, looked up): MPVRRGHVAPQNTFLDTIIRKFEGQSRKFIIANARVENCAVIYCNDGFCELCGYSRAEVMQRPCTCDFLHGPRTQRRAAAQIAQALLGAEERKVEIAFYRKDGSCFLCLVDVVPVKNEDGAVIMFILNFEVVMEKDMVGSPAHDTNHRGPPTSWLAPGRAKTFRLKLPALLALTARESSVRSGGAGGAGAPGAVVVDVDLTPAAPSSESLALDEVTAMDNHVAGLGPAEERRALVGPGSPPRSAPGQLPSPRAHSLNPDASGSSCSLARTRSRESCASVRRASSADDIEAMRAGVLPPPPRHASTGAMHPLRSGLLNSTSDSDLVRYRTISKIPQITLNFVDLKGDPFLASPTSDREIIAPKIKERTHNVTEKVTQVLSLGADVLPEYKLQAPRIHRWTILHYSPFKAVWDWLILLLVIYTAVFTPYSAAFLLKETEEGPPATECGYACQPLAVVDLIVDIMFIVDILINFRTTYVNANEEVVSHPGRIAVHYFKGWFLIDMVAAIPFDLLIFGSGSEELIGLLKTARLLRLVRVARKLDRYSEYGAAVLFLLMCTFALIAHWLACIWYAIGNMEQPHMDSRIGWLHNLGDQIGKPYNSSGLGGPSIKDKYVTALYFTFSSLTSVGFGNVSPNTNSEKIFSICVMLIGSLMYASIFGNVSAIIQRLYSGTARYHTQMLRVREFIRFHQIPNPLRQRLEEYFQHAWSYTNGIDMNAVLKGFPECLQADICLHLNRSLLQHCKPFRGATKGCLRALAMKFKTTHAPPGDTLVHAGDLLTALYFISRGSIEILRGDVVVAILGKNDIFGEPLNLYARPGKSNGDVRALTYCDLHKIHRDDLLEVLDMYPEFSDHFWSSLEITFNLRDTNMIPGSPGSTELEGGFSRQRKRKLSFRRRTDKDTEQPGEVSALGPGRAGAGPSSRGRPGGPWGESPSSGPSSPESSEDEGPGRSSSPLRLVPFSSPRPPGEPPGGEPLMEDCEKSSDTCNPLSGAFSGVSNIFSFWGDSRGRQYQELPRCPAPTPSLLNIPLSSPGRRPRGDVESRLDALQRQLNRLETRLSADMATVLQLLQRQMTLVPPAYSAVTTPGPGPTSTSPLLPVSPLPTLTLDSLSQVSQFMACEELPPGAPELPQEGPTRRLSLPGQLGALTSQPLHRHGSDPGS
Cytochrome P450 3A4 (Homo sapiens), sequence (P08684 whole entry, looked up): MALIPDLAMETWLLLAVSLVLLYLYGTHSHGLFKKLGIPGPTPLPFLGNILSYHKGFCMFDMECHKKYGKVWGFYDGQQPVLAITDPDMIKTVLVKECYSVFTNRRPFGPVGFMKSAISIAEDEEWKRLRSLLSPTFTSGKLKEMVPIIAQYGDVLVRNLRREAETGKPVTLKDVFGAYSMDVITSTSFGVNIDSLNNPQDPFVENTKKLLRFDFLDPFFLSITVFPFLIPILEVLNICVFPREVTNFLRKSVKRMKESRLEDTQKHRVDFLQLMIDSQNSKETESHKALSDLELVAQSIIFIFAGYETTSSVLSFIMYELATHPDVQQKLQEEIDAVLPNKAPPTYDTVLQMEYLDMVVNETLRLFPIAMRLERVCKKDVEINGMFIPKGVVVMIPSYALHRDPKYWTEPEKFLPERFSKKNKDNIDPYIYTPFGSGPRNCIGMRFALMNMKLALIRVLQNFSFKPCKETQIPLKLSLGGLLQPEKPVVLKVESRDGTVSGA

Row | SMILES | Potency [1] | Potency [2] | activity change, negative = inhibition [1] | activity change, negative = inhibition [2] | Potency [3]
1 | CSc1c(Cl)c(Cl)c(Cl)c(Cl)c1Cl | 14.1 µM (active) | inactive |  |  | 
2 | Oc1ccc(-c2ccccc2)c(Cl)c1 | 12.6 µM (active) | inactive |  |  | 
3 | CCC(C)c1cc([N+](=O)[O-])cc([N+](=O)[O-])c1OC(=O)OC(C)C (stereo not drawn) | 2.52 µM (active) | inactive |  |  | 
4 | CCN(CC)CCOc1ccc(C(O)(Cc2ccc(Cl)cc2)c2ccc(C)cc2)cc1 (stereo not drawn) | inactive | 1.34 µM (active) |  |  | 
5 | CCCCNc1c(C(=O)OCC)c(C)nc2c1cnn2CC | 2.75 µM (active) | inactive |  |  | 
6 | Clc1ccc(C(Cn2ccnc2)OCc2ccsc2Cl)c(Cl)c1 (stereo not drawn) | 4.56 µM (active) | 9.52 µM (active) |  |  | 
7 | CCc1c(C(=O)O)c(=O)cnn1-c1ccc(Cl)cc1 | inactive | inactive |  |  | 
8 | CC(C)(C)c1n[nH]c(=O)n(N)c1=O | inactive | inactive |  |  | 
9 | O=S(O)O |  |  | -6.76% [at 23.6 µM] (inactive) | 4.11% [at 15.8 µM] (inactive) | 
10 | O=Nc1ccc(NO)cc1 | inactive | inactive |  |  | 
11 | Oc1cc2ccccc2cc1O | 31.7 µM (active) | inactive |  |  | 
12 | CC1=C(/C=C/C(C)=C/C=C/C(C)=C/C(=O)Nc2ccc(O)cc2)C(C)(C)CCC1 | 72.8 µM (active) and inactive | inactive |  |  | 
13 | O=CC1CC1 | inactive | inactive |  |  | 
14 | COc1ccc2sc(C(=O)Nc3nnn[nH]3)c(OC(C)C)c2c1 | inactive | inactive |  |  | 
15 | CN1CN(C)CN(C)C1 | inactive | inactive |  |  | 
16 | CN1CCN(C2Cc3ccccc3Sc3ccc(Cl)cc32)CC1 (stereo not drawn) | inactive | 0.848 µM (active) |  |  | 
17 | COC(=O)NCCC[Si](OC)(OC)OC | inactive | inactive |  |  | 
18 | CC(C)=CCCC(C)CCOC(=O)C(C)C (stereo not drawn) | inactive | inactive |  |  | 
19 | C=CC(=O)OCCN(CC)CC | inactive | inactive |  |  | inactive
20 | CCOC(=O)[C@@](C)(N)Cc1ccc(O)c(O)c1 | inactive | inactive |  |  | inactive
21 | C=CC(C)C#N (stereo not drawn) | inactive | inactive |  |  | inactive

Row | SMILES | Potency [1] | Potency [2] | activity change, negative = inhibition [1] | activity change, negative = inhibition [2] | Potency [3]
22 | CN(C)CCCN1c2ccccc2Sc2ccc(C(F)(F)F)cc21 | 3.63 µM (active) | 2.68 µM (active) |  |  | inactive
23 | SCCCCCCCCS | inactive | inactive |  |  | inactive
24 | Cn1cnc2ncnc(N)c21 | 17.7 µM (active) | inactive |  |  | inactive
25 | ClC/C=C\CCl | 11.7 µM (active) | inactive |  |  | inactive
26 | OCCC(O)CO (stereo not drawn) | inactive | inactive |  |  | inactive
27 | O=C1c2c(O)ccc([N+](=O)[O-])c2C(=O)c2c([N+](=O)[O-])ccc(O)c21 | 7.03 µM (active) | inactive |  |  | 12.5 µM (active)
28 | Cc1cncc(C)c1 | inactive | inactive |  |  | inactive
29 | c1cc2c3c(c1)ccc1cccc(c13)C2 | 3.63 µM (active) | inactive |  |  | inactive
30 | CCCC(O)C(O)CO (stereo not drawn) | inactive | inactive |  |  | inactive
31 | O=Cc1ccc(F)cc1 | inactive | inactive |  |  | inactive
32 | CCCCCCCCCCCCN(CCO)CCO | 11.2 µM (active) | 7.73 µM (active) |  |  | inactive
33 | CCN(CC)CCNc1ccc(CO)c2sc3ccccc3c(=O)c12 | 0.512 µM (active) | 10.7 µM (active) |  |  | inactive
34 | CCO[Si](CCCSSSSCCC[Si](OCC)(OCC)OCC)(OCC)OCC | 71.1 µM (active) | inactive |  |  | 2.83 µM (active)
35 | CS(C)(=O)=O | inactive | inactive |  |  | inactive
36 | CNC(=S)NN | 39.9 µM (active) | inactive |  |  | inactive
37 | CCCCCCCC(=O)OCC | inactive | inactive |  |  | inactive
38 | OCCN1CN(CCO)CN(CCO)C1 | inactive | inactive |  |  | inactive
39 | Cc1cccc(C)n1 | 39.9 µM (active) | inactive |  |  | inactive
40 | O=C1OC(=O)c2cccc3cccc1c23 | 35.9 µM (active) | inactive |  |  | inactive
41 | OCCCS | inactive | inactive |  |  | inactive
42 | CCN(CC)c1cccc(C)c1 | inactive | inactive |  |  | inactive
